An excerpt weighted towards active compounds, which were near 4.3% of everything screened.
BoNT F protease: BoNT F light chain protease inhibition. Multiplex microsphere protease cleavage assay, flow cytometry. inhibition, % at 10 µM. 360,000 tested, 0.22% active. AID 588497; in the data active means inhibition above about 35%, passing the limit was not always enough; inconclusive means no clear call, values can overlap the other calls; further: plate controls were buffer without enzyme for full effect and enzyme alone for no effect
PfHsp40 rescue: restores yeast growth despite PfHsp40 toxicity | S. cerevisiae expressing PfHsp40, growth rescue, ATP luminescence | growth rescue, % at 12.5 µM | 340,000 tested, 0.68% active; in the data active means growth rescue above about 28%, passing the limit was not always enough; inconclusive means no clear call, values can overlap the other calls;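 further: yeast W303a lacking pdr1 and pdr3 grown in galactose medium; growth measured after three days at 30 °C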
Bead autofluor: counter-screen for toxin protease inhibitors: compound fluorescence; AID 624483; 360,000 tested, 3.1% active; compound autofluorescence counterscreen, microsphere flow cytometry; hits give high values; fluorescence intensity (no concentration beside the values); in the data active means fluorescence intensity above about 16000; inconclusive means no clear call, values can overlap the other calls
Anthrax LF prot: blocks Bacillus anthracis lethal factor protease. P15917. multiplex microsphere protease cleavage assay, LF. inhibition, % at 10 µM. 360,000 tested, 0.12% active. AID 588501; further: plate controls were buffer without enzyme for full effect and enzyme alone for no effect
MazEF act: MazEF (E. coli) toxin RNase activation; P0AE70; FAM/BHQ RNA-DNA oligo cleavage fluorescence, 5 h; activation, % at 20 µM; 350,000 tested, 0.32% active; in the data active means activation above about 50%
BoNT A protease: BoNT A light chain protease inhibition; 360,000 tested, 0.17% active; inhibition, % at 10 µM; multiplex microsphere protease substrate cleavage, flow cytometry; AID 588499; further: plate controls were buffer without enzyme for full effect and enzyme alone for no effect
Starred values were filed as active, the others as inactive; i = inactive; ? = inconclusive; . = no result given. Unless noted, no stated cut-off is given here; in the data, active means inhibition above about 30%; inconclusive means no clear call, values can overlap the other calls; inactive means below that.

SMILES	BoNT F protease	PfHsp40 rescue	Bead autofluor	Anthrax LF prot	MazEF act	BoNT A protease
Cn1c(SCc2nc3ccccc3[nH]2)nnc1-c1cccnc1	-2.1	0.3	20145*	2.7	-0.7	?
CCCCN1C(=O)C(C2c3ccccc3C(=O)N2Cc2ccccc2)C(=O)NC1=S (stereo unspecified)	3.7	0.7	21741*	-1.2	5.2	1.2
Cc1cc(C)nc(SCC(=O)NC2=NN=C(c3ccc(Br)cc3)CS2)n1	-6.6	-0.6	24625*	-3.1	-26.6	?
COc1cccc(C(=O)Nc2ccc(S(=O)(=O)NCc3ccco3)cc2)c1	-0.1	-1.3	24328*	-2.5	9.2	-1.4
COc1ccccc1N1CCN(C(=O)CSc2nc(C)cc(=O)[nH]2)CC1	-4.7	-0.7	17183*	-0.5	0.5	-2.3
CCOC(=O)CSc1nnc(Cn2nnc3ccccc32)n1-c1ccc(F)cc1	.	.	.	.	14.7	.
CSc1ccccc1OCc1cc(C(=O)NCC(C)Oc2cccnc2)no1 (stereo unspecified)	-1.3	.	3841	-3.8	-13.8	-0.5
O=C(c1ccccc1)c1ccc(O)c(O)c1O	-27.6	0.9	5308	-5.1	8.4	-0.7
O=C(NNC(=O)c1ccccc1F)c1cccc(Cl)c1	-6.5	1.9	25813*	0.0	2.8	-4.7
COc1ccc(NS(=O)(=O)c2cccc(C(=O)NCc3ccccc3CN3CCCC3)c2)cc1	.	-1.6	.	.	5.4	.
Cn1c(=O)c2c(ncn2CCN(CCO)Cc2ccccc2)n(C)c1=O	7.9	-0.9	20125*	-13.8	6.5	3.8
O=NN(CCc1ccncc1)c1ccc(OCc2ccccc2)cc1	-3.8	387.7*	4382	-1.5	2.6	-0.4
CCc1ccc([C@H]2C(C(=O)O)=C[C@@H](CC3CCCC3)N2S(=O)(=O)c2ccc(C)cc2)cc1	-6.9	0.4	3232	5.3	-7.9	-0.8
Cc1ccc(CN2CCN(Cc3ccco3)CC2)cc1	?	-1.2	4325	-13.8	15.1	-3.4
CCOC(=O)CNC(=O)c1sc2ncnc(N3CCc4ccccc4C3)c2c1C	11.0	-0.2	19828*	5.4	0.6	6.7
CN(CC(=O)Nc1cccc(F)c1)C(=O)CCCn1c(=O)oc2ccccc21	-3.7	0.6	4616	-2.6	-3.7	3.0
COc1cc(NC(=O)CCn2c(=S)[nH]c3ccccc3c2=O)cc(OC)c1OC	6.1	.	3633	-3.6	11.5	0.1
CC1CC(C)(C)NC(=S)N1CC(=O)NCc1ccc(Cl)cc1 (stereo unspecified)	47.0*	-0.5	2781	0.4	1.2	4.3
COc1cc(NC(=O)Cn2c(C)cc3ccccc3c2=O)cc(OC)c1OC	-5.7	-0.5	4177	-1.9	4.2	0.6
CCOc1ccc(N/N=C(/C#N)C(N)=O)cc1	6.1	362.6*	9084	-4.0	-2.9	0.2
Cc1cc(C)n(-c2cc(N3CCOCC3)ncn2)n1	-4.3	0.7	6135	-2.2	3.5	-0.8
COCCN(C(=O)c1csnn1)C(C(=O)NC1CCCCC1)c1sccc1C (stereo unspecified)	-1.8	1.2	23376*	1.5	8.1	0.0
CSCCC(NC(=O)c1ccccc1Br)C(=O)N1CCN(C/C=C/c2ccccc2)CC1 (stereo unspecified)	-0.4	1.3	3347	-7.6	5.4	-0.1
CCOC(=O)c1oc2cccc(O)c2c1CN1CCOCC1	3.3	0.6	8466	-0.9	-1.6	-0.2
C[C@@H](c1ccccc1)N1C[C@@H](COCc2ccccc2)Oc2cc(N3CCC[C@H]3CO)ccc2S1(=O)=O	-1.5	.	7847	-3.5	.	-0.7
Cc1cc(C)n(CC(O)Cn2cnc3c2c(=O)n(C)c(=O)n3C)n1 (stereo unspecified)	-4.9	0.2	22564*	-3.9	-2.9	-0.6
CCCc1cc(NCc2ccccn2)n2nc(C)c(-c3ccccc3)c2n1	?	67.2*	4062	-2.5	-1.8	-1.4
CCCCn1c(N)c(Sc2ccccc2)c(=O)[nH]c1=O	-9.8	-2.3	25818*	-5.5	9.0	-7.6
Brc1cccc(-c2nnc3sc(CN4CCC5(CC4)OCCO5)cn23)c1	-3.2	-1.1	24422*	-6.5	-1.6	-3.5

Screening results deposited in PubChem by several laboratories.
